Source: PubChem BioAssay (NCI)
The panel holds about 83,000 compounds, 20% with a hit somewhere; the sample as a whole holds those more often.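 The endpoint reported here, percent growth, reads 100 for growth as untreated, 0 for no net growth and -100 for all cells dead.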 Unmarked numbers belong to inactive results. Active and inactive are the calls of the source. The calls were made as follows: active = growth percent below 10; inactive = the rest.

Legend:
Test in all cases: NCI-60 one-dose screen, 48 h (100 = growth as untreated, 0 = no growth, -100 = all killed)
Conditions in all cases: 10 µM
[1] = system: SK-MEL-2 melanoma
[2] = system: SN12C renal
[3] = system: TK-10 renal
[4] = system: ACHN renal
[5] = system: CAKI-1 renal
[6] = system: A498 renal
[7] = system: CCRF-CEM leukemia
[8] = system: MOLT-4 leukemia
[9] = system: SR leukemia
[10] = system: RPMI-8226 leukemia
[11] = system: OVCAR-8 ovarian
[12] = system: OVCAR-5 ovarian
[13] = system: OVCAR-4 ovarian
[14] = system: SK-OV-3 ovarian
[15] = system: IGROV1 ovarian
[16] = system: OVCAR-3 ovarian
[17] = system: HS 578T breast
[18] = system: NCI/ADR-RES ovarian
[19] = system: UO-31 renal

| Compound | growth [1] | growth [2] | growth [3] | growth [4] | growth [5] | growth [6] | growth [7] | growth [8] | growth [9] | growth [10] | growth [11] | growth [12] | growth [13] | growth [14] | growth [15] | growth [16] | growth [17] | growth [18] | growth [19] |
| --- | --- | --- | --- | --- | --- | --- | --- | --- | --- | --- | --- | --- | --- | --- | --- | --- | --- | --- | --- |
| O/N=C1\CCC2CCCCC2C1 (configuration not stated) | 101% | 113% | 101% | 97.3% | 96.2% | 103% | 103% | 98.6% | 87.1% | 104% | 112% | 104% | 97.8% | 105% | 105% | 111% | 108% | 109% | – |
| O=C(Nc1ccc(OS(=O)(=O)Cc2ccccc2)cc1)C12CC3CC(CC(C3)C1)C2 | 102% | 88.3% | 112% | 99.8% | 84.2% | 83.1% | 85.2% | 41.5% | 30.3% | 35% | 91.4% | 104% | 78.7% | 87.3% | 97.8% | 80.2% | 98.7% | 84.4% | – |
| COc1cc(C2C=C(c3ccc(Cl)c(Cl)c3)N=C3SC(C)=CN32)cc(OC)c1OC (configuration not stated) | 83.4% | 92.3% | 94.7% | 90.3% | 67.3% | 74% | 36.7% | 46.2% | -11.9% (active) | -16.1% (active) | 73.1% | 93.2% | 67.8% | 107% | 85.6% | 79.8% | 100% | 81.3% | – |
| CCOc1ccc2c(c1)CC[C@@H]1[C@@H]2CC[C@]2(C)[C@@H](O)[C@@H](O)C[C@@H]12 | 115% | 93.7% | 105% | 126% | 89.8% | 107% | 87.9% | 95.2% | 88.5% | 92.9% | 95.1% | 95.7% | 90.2% | 113% | 106% | 118% | 113% | 107% | – |
| COc1ccc(-c2cc(/C=C3\C(=O)Nc4cc(Cl)ccc43)[nH]n2)cc1OC | 58.7% | 70.5% | 92.7% | 84.3% | 63.9% | 65.3% | 54.2% | 75% | 21.9% | 79.8% | 104% | – | 85.6% | 78.2% | 50.7% | 53% | 60.5% | 62.5% | – |
| CC1=CSC2=NC(c3ccc(Cl)c(Cl)c3)=CC(c3ccc(Cl)cc3)N12 (configuration not stated) | -14.1% (active) | 13.7% | 18.6% | 13.5% | 5.28% (active) | -12% (active) | 31.9% | 35.2% | 0.606% (active) | 82.3% | 29.1% | 91.8% | 62.5% | -19.9% (active) | -52% (active) | 18% | -1.12% (active) | 92.9% | – |
| COc1cc(Cl)cc(-c2nn(-c3cccc(NC(=O)Nc4cccc(C(F)(F)F)c4)c3)cc2-c2ccncc2)c1 | -36.7% (active) | 13.9% | 23.4% | – | 16.1% | -6.74% (active) | 3.34% (active) | -9.16% (active) | -13.5% (active) | -14.2% (active) | -12.3% (active) | 34.1% | 3.28% (active) | 14.2% | 28.8% | -0.412% (active) | 23.1% | 3.58% (active) | -4.59% (active) |
| COc1ccc(NC(=O)c2sc3nc4c(cc3c2N)C(O)CCC4)cc1 (configuration not stated) | 96% | 99.8% | 122% | – | 92.7% | -8.3% (active) | 101% | 92.8% | – | 103% | 101% | 104% | 95.6% | 112% | 106% | 104% | 112% | 102% | 86.4% |
| O=C(Nc1ccc(Oc2ccc(Nc3nc4ccccc4s3)cc2)cc1)Nc1ccc(Cl)c(Cl)c1 | 50.7% | 24.9% | 54.1% | 20.3% | 37.6% | 33.4% | 24.5% | 9.65% (active) | 8.33% (active) | 22.2% | 32.6% | 70.5% | 24.9% | 69% | 39.4% | 22.8% | 61.9% | 25.3% | – |
| CCCCCCCC/C=C/CCCCCCCCC1=NCCN1CCO | 95.1% | 64.1% | 124% | 58.7% | 80.5% | 84.7% | 19.7% | 34.3% | -8.86% (active) | 52.7% | 74.9% | – | 81.7% | 97.8% | 63.8% | 83.1% | 81% | 81.1% | – |
| Cc1ccc(/C=C2\CN(Cc3cn(CCNc4ccnc5cc(Cl)ccc45)nn3)C/C(=C\c3ccc(C)cc3)C2=O)cc1 | -27.5% (active) | -63.4% (active) | 29.9% | – | -13.6% (active) | -81.1% (active) | 11.7% | -10.4% (active) | -19.5% (active) | -30.2% (active) | 8.83% (active) | -10.9% (active) | 30.3% | 8.53% (active) | 28.3% | -50.6% (active) | 13.9% | 9.21% (active) | – |
| Cc1nc(Nc2nc3ccccc3o2)nc(-c2cccc([N+](=O)[O-])c2)c1C(=O)Nc1ccc(F)c(Cl)c1 | -33.7% (active) | 7.04% (active) | 8.62% (active) | 12.9% | 9.69% (active) | -37.2% (active) | 22.8% | -23.7% (active) | -8.33% (active) | -41.4% (active) | 6.5% (active) | 33% | 16% | 10% | 40.3% | 6.94% (active) | 4.55% (active) | 3.88% (active) | – |
| CCOC(=O)c1ccc(NC(=O)Nc2nncs2)cc1 | 37.4% | 31.2% | 45.1% | 36.1% | 24.9% | -13.3% (active) | 7.54% (active) | 11.7% | 9.88% (active) | 6.49% (active) | 10.8% | 42.4% | 49.9% | 3.12% (active) | 16.5% | -32.7% (active) | – | – | – |
| COc1ccc(-n2nnc3c(sc4ccccc43)c2=O)cc1 | 77.1% | 61.9% | 8.22% (active) | -22.3% (active) | 36.6% | -2.38% (active) | 89.9% | 99.5% | 51.1% | 72% | 29.1% | 80.2% | -46.9% (active) | -15.6% (active) | -0.829% (active) | 24% | 21.4% | 52.9% | – |
| O=C(CCCC(=O)N/N=C/c1cc(Cl)ccc1O)N/N=C\c1cc(Cl)ccc1O | 51.7% | 35.3% | 32.3% | – | -1.73% (active) | – | -0.225% (active) | -12.9% (active) | – | 27.3% | 20.3% | 67.4% | 22.1% | 13.9% | 31.2% | 35.5% | 68.4% | 14.1% | 5.41% (active) |
| N=C(N)c1ccc(-c2ccc(-c3ccccc3)s2)s1 | -77.7% (active) | -74.9% (active) | -61.7% (active) | -82.6% (active) | -59.4% (active) | 32.1% | -49.4% (active) | -55.9% (active) | -40% (active) | -44.3% (active) | -39.9% (active) | – | -70.2% (active) | -50.1% (active) | -31.1% (active) | -41.3% (active) | -21% (active) | -35.2% (active) | – |
| COc1ccc2nc(C)cc(Nc3ccc(Cl)cc3)c2c1 | 104% | 97.4% | 109% | 105% | 101% | 103% | 94.5% | 110% | 113% | 102% | 101% | 101% | 90.5% | 105% | 98.2% | 105% | 112% | 102% | – |
